“And” between values parts separate entries of the source, which are not always exact repeats. Identical values can stand only once.
system: HEK293 WT BDD-FVIII-Gluc; experiment: secreted FVIII-Gluc luciferase Z-score vs DMSO control; higher = more FVIII-Gluc secretion; settings: 5 µM
Experimental: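 Natural plant-compound library (480 compounds, ST catalogue IDs) screened on HEK293 cells stably expressing WT BDD-FVIII-Gaussia luciferase fusion at 5 µM. Secreted Gluc activity in the medium is given as a Z-score relative to DMSO controls.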

Row | SMILES | secreted FVIII-Gluc luciferase Z-score
1 | COC(=O)[C@H]1[C@H]2C[C@H]3c4[nH]c5ccccc5c4CCN3C[C@H]2CC[C@@H]1O | -0.252
2 | C[C@@H]1C(=O)O[C@H]2[C@@H](O)[C@@]34[C@H]5CC(C(C)(C)C)[C@]36[C@@H](OC(=O)[C@@H]6O)O[C@@]4(C(=O)O5)[C@@]12O (some centres undefined) | 0.119
3 | O=c1c(O)c(-c2ccc(O)cc2)oc2cc(O)ccc12 | 0.511
4 | CC1(C)S[C@@H]2[C@H](NC(=O)C(N)c3ccccc3)C(=O)N2[C@H]1C(=O)O (some centres undefined) | -0.57
5 | COC(=O)C1(O)CC(O)C(NC(C)=O)C(C(O)C(O)CO)O1 (centres undefined) | 0.68
6 | Cc1c(C(=O)O)c(O)cc2c1C(=O)c1c(O)c([C@H]3O[C@H](CO)[C@@H](O)[C@H](O)[C@H]3O)c(O)c(O)c1C2=O | 0.527 and 0.738
7 | O=C(O)C1=C[C@@H](O)[C@@H](O)[C@H](O)C1 | 0.3
8 | COc1ccc2c3c1O[C@H]1C[C@@H](O)C=C[C@@]31CCN(C)C2 | 0.615
9 | C=C[C@@](C)(O)CC[C@@H]1[C@@]2(C)CCCC(C)(C)[C@@H]2CC[C@@]1(C)O | 0.556
10 | Cc1ccc(C(=O)[C@@H]2[C@H]3C4COC(O4)C(=O)[C@@H]3[C@H]3C=Cc4ccccc4N32)cc1 (some centres undefined) | -0.368
11 | CC(C)=CCc1c(O)cc(O)c2c1O[C@H](c1ccccc1)CC2=O | -0.692
12 | C[C@H](CCC(=O)O)[C@H]1CC[C@H]2[C@@H]3C(=O)C[C@@H]4CC(=O)CC[C@]4(C)[C@H]3CC(=O)[C@]12C | 0.818
13 | C=C(C)[C@H]1CC=C(C)C(=O)C1 | 0.764
14 | CC(C)(CO)[C@@H](O)C(=O)NCCCO | 1.71
15 | CC1(C)[C@@H](O)CC[C@]2(C)[C@H]3C(=O)C=C4[C@@H]5C[C@@](C)(C(=O)O)CC[C@]5(C)CC[C@@]4(C)[C@]3(C)CC[C@@H]12 | 0.00884
16 | Nc1ncnc2c1ncn2[C@@H]1O[C@H](COP(=O)(O)OP(=O)(O)O)[C@@H](O)[C@H]1O | 0.0418
17 | O=c1c(-c2ccc(O[C@@H]3O[C@H](CO)[C@@H](O)[C@H](O)[C@H]3O)cc2)coc2cc(O)cc(O)c12 | 0.683
18 | Cc1cn([C@H]2C[C@H](O)[C@@H](CO)O2)c(=O)[nH]c1=O | 0.713
19 | C=CC(C)(O)CCC=C(C)C (centres undefined) | -0.395
20 | OCC1OC(n2cnc3cncnc32)C(O)C1O (centres undefined) | -0.247

Row | SMILES | secreted FVIII-Gluc luciferase Z-score
21 | CC(C)=CCC/C(C)=C/CC/C(C)=C/CO | 0.255
22 | COc1ccc2c(C)cc(=O)oc2c1 | 0.626
23 | Oc1cc(O)c2c(c1)O[C@H](c1ccc(O)c(O)c1)[C@@H](O)C2 | 0.0727
24 | O=C(/C=C/c1ccc(O)cc1)c1c(O)cc(O)cc1O | 0.157
25 | CC1=C(C/C=C(\C)CCCC(C)CCCC(C)CCCC(C)C)C(=O)c2ccccc2C1=O (centres undefined) | 0.33
26 | CC[C@H](CC[C@@H](C)[C@H]1CC[C@H]2[C@@H]3CC=C4C[C@@H](O)CC[C@]4(C)[C@H]3CC[C@]12C)C(C)C | -0.318
27 | COc1cc(O)c2c(=O)cc(-c3ccccc3)oc2c1 | 1.12
28 | COc1cc2nc(N3CCN(C(=O)c4ccco4)CC3)nc(N)c2cc1OC | 0.161
29 | C=C1CCC2OC2(C)CCC2C1CC2(C)C (centres undefined) | 0.146
30 | O=C1c2c(O)cc(O)cc2OC(c2ccc(O)c(O)c2)C1O (centres undefined) | -0.135
31 | COC1=CC(=O)CC(C)C12Oc1c(Cl)c(OC)cc(OC)c1C2=O (centres undefined) | 0.0156
32 | O=c1ccn(C2OC(COP(=O)(O)O)C(O)C2O)c(=O)[nH]1 (centres undefined) | 0.638
33 | COC(=O)C1C2CC3c4[nH]c5cc(OC)ccc5c4CCN3CC2CC(OC(=O)c2cc(OC)c(OC)c(OC)c2)C1OC (centres undefined) | -0.436
34 | Cc1c(-c2ccccc2)oc2cc(O)ccc2c1=O | -0.0243
35 | C[S+]([O-])CCC(N)C(=O)O (centres undefined) | 1.1
36 | Nc1nc2ncc(CNc3ccc(C(=O)NC(CCC(=O)O)C(=O)O)cc3)nc2c(=O)[nH]1 (centres undefined) | -0.865
37 | NC(Cc1cnc[nH]1)C(=O)O (centres undefined) | 0.443
38 | CCOC(=O)C1=C[C@]2(CC)CCCN3CCc4c(n1c1ccccc41)[C@@H]32 | 0.132
39 | COc1ccc(-c2cc(=O)c3ccc(O)cc3o2)cc1 | 1.22

Source: the supplement of paper PMC12024529
